Measured values from PubChem BioAssay (NCATS).
Results filed as inconclusive are left out. Active and inactive are the calls of the source. The call rests on the fitted dose curve; in most records, active means well fitted curve in the direction sought with a large enough effect; inconclusive means small, poorly fitted or top-dose-only effect, or another doubt; inactive means no such curve, though single readings can be large; an effect the other way counts as inactive or inconclusive.

Columns and labels:
[1] = target: Glutathione peroxidase 1 (Homo sapiens) (UniProt P07203); assay: Primary qHTS Assay for Inhibitors of Recombinant Selenoprotein Glutathione Peroxidase 1 (GPX1) (AID 1845191); further: nearly all actives have a fitted effect of over 65% in size; on activity, negative = inhibition: on the % scale 0 is the no-effect control and ±100 the full control effect
In short: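 GR-coupled readout: NADPH consumption tracked by fluorescence, ex 340/em 450 nm, at t=0 and after 15 min at RT. Final mix 10 nM GPX1, 1 mM GSH, 0.5 mM CHP, 0.5 mM NADPH, 100 nM GR, 0.01% BSA, following 30 min enzyme–compound preincubation.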

[2] = target: Phospholipid hydroperoxide glutathione peroxidase GPX4 (Homo sapiens) (UniProt P36969); assay: Primary qHTS Assay for Inhibitors of Recombinant Selenoprotein Glutathione Peroxidase 4 (GPX4) (AID 1845192); further: nearly all actives have a fitted effect of over 65% in size; on activity change, negative = inhibition: series mostly up to about 50 µM; on the % scale 0 is the no-effect control and ±100 the full control effect
In short: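 Steps: GPX4 plus compound, 30 min RT; add GR/GSH/NADPH master mix; start with cumene hydroperoxide; read 340/450 nm fluorescence at 0 and 15 min. Finals were 200 nM GPX4, 1 mM GSH, 0.5 mM CHP, 0.5 mM NADPH, 100 nM GR.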

[3] = target: Luciferin 4-monooxygenase (Photinus pyralis) (UniProt P08659); assay: Primary firefly luciferase (FLuc) qHTS assay for identification of artifact compounds. (AID 1845220); further: nearly all actives have a fitted effect of over 60% in size;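 on activity change, negative = inhibition: series mostly up to about 54 µM; plate controls were DMSO vehicle for no effect and no enzyme for full effect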
In short: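 Enzymatic FLuc inhibition assay: compounds pre-exposed to luciferin/ATP (10 uM each) for 15 min, then purified P. pyralis enzyme at 10 nM added. Read-out: luminescence at 5 min.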

[4] = Primary fluorescence-based thiol-reactive (MSTI) qHTS assay for identification of artifact compounds. (AID 1845221); further: nearly all actives have a fitted effect of over 65% in size; further: potency means the concentration at half of the fitted maximal effect;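 on activity change, negative = thiol reactive: series mostly up to about 54 µM; thiol-reactive compounds lower the probe fluorescence signal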
In short: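 MSTI probe at 4 uM final in 2% DMSO/PBS pH 7.4; compounds, 1 h at room temperature in dark. Fluorescence Ex/Em 525/598 nm, normalised to Acetyl-MSTI and MSTI, fitted to 4-parameter Hill.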

[5] = system: Nanoluciferase (engineered Oplophorus gracilirostris luciferase); assay: Primary Nanoluciferase (NLuc) qHTS assay for identification of artifact compounds. (AID 1845222);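 further: NLuc secreted into diluted conditioned medium of S16 cells; series mostly up to about 54 µM; 0% = DMSO and -100% = no enzyme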
In short: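 S16 cell supernatant NLuc, 1:55; cpds qHTS; 15 min RT dark; Nano-Glo substrate 1:100, 5 min; luminescence; Hill fit of % inhibition.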

[6] = Viability counterscreen for antagonist of constitutive androstane receptor (CAR) against the NCATS DSHEA and TCM libraries (AID 1794837);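 further: compound exposure lasted 24 h before viability reading; 0% is about no effect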
In short: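 Cells: HepG2 line carrying CYP2B6 reporter and hCAR, seeded and attached 5 h. Then pin-transferred test substances plus agonist CITCO at 48 uM final; 24 h incubation; fluorogenic viability reagent, 1 h.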

[7] = Viability counterscreen for agonist of constitutive androstane receptor (CAR) against the NCATS DSHEA and TCM libraries (AID 1794838);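 further: HepG2 cells with CYP2B6 reporter and hCAR plus 0.75 µM PK11195 antagonist; 0% is about no effect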
In short: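 Cell health was measured as CellTiter-Fluor signal in HepG2-CYP2B6-hCAR cells treated for 24 h with substances alongside the hCAR antagonist PK11195 (0.75 uM final).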

[8] = target: Nuclear receptor subfamily 1 group I member 3 (Homo sapiens) (UniProt Q14994); assay: Primary qHTS for agonist of constitutive androstane receptor (CAR) against the NCATS DSHEA and TCM libraries (AID 1794839);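 further: HepG2 cells expressing human CAR with a CYP2B6 reporter plus PK11195 antagonist; luciferase reporter luminescence read with ONE-Glo; 0% is about no effect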
In short: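 qHTS, agonist mode: HepG2-CYP2B6-hCAR, 2,500 cells/well, 5 h attach; cpds + PK11195 0.75 µM final; 24 h, 37 °C, 5% CO2. Readouts: CellTiter-Fluor (405/540 nm), then ONE-Glo luminescence.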

[9] = HepG2 viability counterscreen (readout 2: ATP content) against the NCATS DSHEA and TCM libraries (AID 1794840); further: 0% is about no effect
In short: (§1)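 Same wells read twice: first fluorescence from cleaved GF-AFC substrate (25 uM final, 30 min, 37C) for live-cell protease, then CellTiter-Glo luminescence after 30 min at room temperature for ATP. HepG2 cells were exposed ~24 h to substances.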

[10] = HepG2 viability counterscreen (readout 1: protease activity) against the NCATS DSHEA and TCM libraries (AID 1794841);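 further: cells exposed to compounds for about 24 h before the protease read; 0% is about no effect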
In short: as §1

[11] = Primary redox qHTS assay for identification of artifact compounds. (AID 1845223);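 further: 0% = DMSO and 100% = reference compound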
In short: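 Redox-cycling detection via DTT (250 uM final) oxidation coupled to Amplex Red (25 uM)/HRP (250 mU/mL) in HBSS. 15 min preincubation plus 30 min after DTT, room temperature. Ex/Em 525/598 nm; 4-parameter Hill fit against DMSO and 10 uM DA3003.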

[12] = target: Cytochrome P450 3A4 (Homo sapiens) (UniProt P08684); assay: qHTS for inhibitors of CYP3A4 against the NCATS DSHEA and TCM libraries (AID 1919971); further: potency means the concentration at half of the fitted maximal effect
In short: (§2)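 Each CYP isoform and its pro-luciferin substrate, at isoform-specific final concentrations, were preincubated 15 min at RT with substances. NADPH regeneration solution (1x) started a 30-45 min reaction, and P450-Glo luminescence was read.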

[13] = target: Cytochrome P450 2D6 (Homo sapiens) (UniProt P10635); assay: qHTS for inhibitors of CYP2D6 against the NCATS DSHEA and TCM libraries (AID 1919972); further: on the % scale 0 is the no-effect control and ±100 the full control effect
In short: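 CYP2D6 enzyme with pro-luciferin substrate in manufacturer buffer (typically 100 mM KPO4), preincubated 15 min RT with substances (most at 19.5 nM upward); NADPH regeneration system (1x) started 30–45 min RT reaction; P450-Glo luminescence read after 30 min; quinidine as intraplate control.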

[14] = target: Cytochrome P450 2C9 (Homo sapiens) (UniProt P11712); assay: qHTS for inhibitors of CYP2C9 against the NCATS DSHEA and TCM libraries (AID 1919973); further: potency means the concentration at half of the fitted maximal effect
In short: as §2

[15] = target: Cytochrome P450 2C19 (Homo sapiens) (UniProt P33261); assay: qHTS for inhibitors of CYP2C19 against the NCATS DSHEA and TCM libraries (AID 1919974);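 further: luminescence from luciferin released by CYP2C19 oxidation of a pro-luciferin substrate; potency means the concentration at half of the fitted maximal effect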
In short: as §2

[16] = KB-3-1 P-gp reporter qHTS against the NCATS DSHEA and TCM libraries (AID 1919975); further: 0% is about no effect
In short: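 KB-3-1 parental line, 1536-well qHTS: cells seeded, ~4 h attachment, pintool compound addition, ~72 h at 37C, then CellTiter-Glo, 30 min RT, luminescence. Concentration-response format.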

[17] = target: Cytochrome P450 1A2 (Homo sapiens) (UniProt P05177); assay: qHTS for inhibitors of CYPIA2 against the NCATS DSHEA and TCM libraries (AID 1919976); further: potency means the concentration at half of the fitted maximal effect
In short: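 Reaction started with 1x NADPH regeneration solution and run 30-45 min, room temperature, protected from light, after compounds sat 15 min with CYP1A2 and pro-luciferin substrate. P450-Glo detection gave luminescence; furafylline served as control.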

[18] = qHTS Counterscreen for compound interference against the NCATS DSHEA and TCM libraries (AID 1919978); settings: firefly luciferase detection reagent interference, luminescence;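 further: compounds preincubated with 1 µM D-luciferin or buffer before detection reagent; % of control where 0% means no effect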
In short: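 Compounds, titrated from 19.5 nM to 39.8 uM final, were pinned onto 1 uM D-luciferin or plain 100 mM potassium phosphate. After 15 min at room temperature, luciferin detection reagent was added for 30 min before the luminescence read.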

[19] = Dual reporter qHTS for agonist of Pregnane X Receptor (hPXR) against the NCATS DSHEA and TCM libraries: Fluorescence readout (AID 1920058); further: 0% is about no effect
In short: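 Viability readout (CellTiter-Fluor, 405/540 nm, 1 h) from agonist-mode PXR dual reporter in hPXR-Luc HepG2 cells. Substances ~24 h, 37 °C, 5% CO2; rifampicin reference, tetraoctyl ammonium bromide cytotoxic control.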

[20] = target: Nuclear receptor subfamily 1 group I member 2 (Homo sapiens) (UniProt O75469); assay: Dual reporter qHTS for agonist of Pregnane X Receptor (hPXR) against the NCATS DSHEA and TCM libraries: Luminescence readout (AID 1920059); further: potency means the concentration at half of the fitted maximal effect
In short: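 hPXR-Luc HepG2 cells, 2000/well in 5% charcoal-stripped FBS medium, attached 5 h, then exposed 24 h at 37C to compounds. Viability by CellTiter-Fluor, then luciferase luminescence with ONE-Glo.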

Glutathione peroxidase 1 (Homo sapiens), sequence (P07203 whole entry, looked up): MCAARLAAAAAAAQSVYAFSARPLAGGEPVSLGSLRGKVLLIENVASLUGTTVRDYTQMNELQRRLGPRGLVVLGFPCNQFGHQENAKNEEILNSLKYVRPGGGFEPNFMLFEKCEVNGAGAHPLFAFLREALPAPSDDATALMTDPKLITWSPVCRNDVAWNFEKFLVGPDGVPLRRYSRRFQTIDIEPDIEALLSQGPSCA
Phospholipid hydroperoxide glutathione peroxidase GPX4 (Homo sapiens), sequence (P36969 whole entry, looked up): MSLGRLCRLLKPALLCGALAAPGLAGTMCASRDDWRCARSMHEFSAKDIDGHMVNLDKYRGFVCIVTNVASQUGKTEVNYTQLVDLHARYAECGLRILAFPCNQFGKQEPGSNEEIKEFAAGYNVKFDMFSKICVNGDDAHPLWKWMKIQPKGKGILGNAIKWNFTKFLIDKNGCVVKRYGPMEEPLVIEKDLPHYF
Nuclear receptor subfamily 1 group I member 2 (Homo sapiens), sequence (O75469 whole entry, looked up): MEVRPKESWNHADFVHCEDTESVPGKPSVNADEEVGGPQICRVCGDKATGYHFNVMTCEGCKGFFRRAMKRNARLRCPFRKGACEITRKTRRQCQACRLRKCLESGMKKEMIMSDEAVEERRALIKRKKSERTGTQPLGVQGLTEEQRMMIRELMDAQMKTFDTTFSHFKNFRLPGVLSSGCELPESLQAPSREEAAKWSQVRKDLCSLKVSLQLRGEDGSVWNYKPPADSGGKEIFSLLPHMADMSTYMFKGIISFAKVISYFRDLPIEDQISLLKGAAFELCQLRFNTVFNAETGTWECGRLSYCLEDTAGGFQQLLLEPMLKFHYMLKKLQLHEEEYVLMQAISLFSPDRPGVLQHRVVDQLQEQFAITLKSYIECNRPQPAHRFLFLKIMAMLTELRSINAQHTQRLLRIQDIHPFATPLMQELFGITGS
Cytochrome P450 2C19 (Homo sapiens), sequence (P33261 whole entry, looked up): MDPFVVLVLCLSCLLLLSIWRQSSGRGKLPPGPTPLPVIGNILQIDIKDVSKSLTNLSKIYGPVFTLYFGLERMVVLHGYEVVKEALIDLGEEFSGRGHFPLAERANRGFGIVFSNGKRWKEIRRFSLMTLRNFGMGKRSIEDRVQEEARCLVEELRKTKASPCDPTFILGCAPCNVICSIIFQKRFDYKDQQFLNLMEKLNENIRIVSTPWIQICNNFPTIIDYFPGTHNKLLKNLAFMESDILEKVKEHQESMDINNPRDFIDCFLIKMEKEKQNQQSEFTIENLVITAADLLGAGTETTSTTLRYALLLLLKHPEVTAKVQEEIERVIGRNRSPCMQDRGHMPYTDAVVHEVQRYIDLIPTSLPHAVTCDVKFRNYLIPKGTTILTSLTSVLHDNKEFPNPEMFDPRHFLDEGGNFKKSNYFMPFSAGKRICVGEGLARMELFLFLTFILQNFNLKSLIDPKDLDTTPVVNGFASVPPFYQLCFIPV
Cytochrome P450 2C9 (Homo sapiens), sequence (P11712 whole entry, looked up): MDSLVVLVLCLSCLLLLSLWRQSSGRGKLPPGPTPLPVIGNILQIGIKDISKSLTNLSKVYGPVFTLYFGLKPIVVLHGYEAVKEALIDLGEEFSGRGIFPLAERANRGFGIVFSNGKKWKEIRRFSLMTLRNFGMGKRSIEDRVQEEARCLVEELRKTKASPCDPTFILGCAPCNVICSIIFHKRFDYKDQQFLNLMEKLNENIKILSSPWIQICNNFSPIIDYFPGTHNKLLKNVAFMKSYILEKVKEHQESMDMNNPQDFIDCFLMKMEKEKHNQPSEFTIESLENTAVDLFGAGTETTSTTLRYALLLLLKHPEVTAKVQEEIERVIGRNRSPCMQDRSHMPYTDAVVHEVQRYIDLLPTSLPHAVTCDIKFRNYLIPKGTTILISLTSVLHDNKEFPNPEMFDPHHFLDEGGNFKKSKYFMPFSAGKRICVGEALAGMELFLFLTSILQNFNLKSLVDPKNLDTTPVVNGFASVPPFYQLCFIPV
Nuclear receptor subfamily 1 group I member 3 (Homo sapiens), sequence (Q14994 whole entry, looked up): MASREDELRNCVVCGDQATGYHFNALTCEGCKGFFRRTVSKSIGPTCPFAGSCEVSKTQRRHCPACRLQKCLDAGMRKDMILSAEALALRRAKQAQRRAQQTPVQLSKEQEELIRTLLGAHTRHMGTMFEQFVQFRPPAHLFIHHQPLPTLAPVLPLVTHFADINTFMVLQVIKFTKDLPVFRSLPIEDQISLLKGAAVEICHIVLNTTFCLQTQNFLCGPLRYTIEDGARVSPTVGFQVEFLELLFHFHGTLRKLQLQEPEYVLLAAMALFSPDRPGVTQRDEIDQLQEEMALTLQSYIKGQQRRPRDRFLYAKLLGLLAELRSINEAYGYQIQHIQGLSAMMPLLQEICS
Cytochrome P450 2D6 (Homo sapiens), sequence (P10635 whole entry, looked up): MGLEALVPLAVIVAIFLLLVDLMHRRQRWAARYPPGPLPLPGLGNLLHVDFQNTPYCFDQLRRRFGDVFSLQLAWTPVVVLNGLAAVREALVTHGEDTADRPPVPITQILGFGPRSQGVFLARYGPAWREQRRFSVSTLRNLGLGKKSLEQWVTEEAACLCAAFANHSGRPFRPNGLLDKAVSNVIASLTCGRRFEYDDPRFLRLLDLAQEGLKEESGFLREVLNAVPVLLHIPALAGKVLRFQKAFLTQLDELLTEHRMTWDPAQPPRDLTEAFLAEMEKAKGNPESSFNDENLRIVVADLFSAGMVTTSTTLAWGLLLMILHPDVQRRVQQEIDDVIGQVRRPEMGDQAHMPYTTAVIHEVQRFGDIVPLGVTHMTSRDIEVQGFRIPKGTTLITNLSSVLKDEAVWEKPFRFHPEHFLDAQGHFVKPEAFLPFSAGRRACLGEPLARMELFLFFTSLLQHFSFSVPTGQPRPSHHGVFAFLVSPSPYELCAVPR
Cytochrome P450 3A4 (Homo sapiens), sequence (P08684 whole entry, looked up, canonical isoform): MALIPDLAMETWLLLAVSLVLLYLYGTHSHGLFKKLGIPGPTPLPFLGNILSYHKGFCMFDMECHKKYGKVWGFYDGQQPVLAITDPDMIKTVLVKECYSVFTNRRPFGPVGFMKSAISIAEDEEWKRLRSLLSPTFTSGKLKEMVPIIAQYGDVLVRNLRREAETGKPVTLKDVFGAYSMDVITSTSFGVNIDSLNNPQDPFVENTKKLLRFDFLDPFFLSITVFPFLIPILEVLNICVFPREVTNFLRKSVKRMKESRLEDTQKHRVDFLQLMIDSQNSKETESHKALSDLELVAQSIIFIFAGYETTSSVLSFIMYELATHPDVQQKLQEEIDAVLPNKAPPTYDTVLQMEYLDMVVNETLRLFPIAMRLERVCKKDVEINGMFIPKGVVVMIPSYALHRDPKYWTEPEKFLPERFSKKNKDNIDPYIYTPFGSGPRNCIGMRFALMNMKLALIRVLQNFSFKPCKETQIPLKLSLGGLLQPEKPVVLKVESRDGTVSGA
Cytochrome P450 1A2 (Homo sapiens), sequence (P05177 whole entry, looked up): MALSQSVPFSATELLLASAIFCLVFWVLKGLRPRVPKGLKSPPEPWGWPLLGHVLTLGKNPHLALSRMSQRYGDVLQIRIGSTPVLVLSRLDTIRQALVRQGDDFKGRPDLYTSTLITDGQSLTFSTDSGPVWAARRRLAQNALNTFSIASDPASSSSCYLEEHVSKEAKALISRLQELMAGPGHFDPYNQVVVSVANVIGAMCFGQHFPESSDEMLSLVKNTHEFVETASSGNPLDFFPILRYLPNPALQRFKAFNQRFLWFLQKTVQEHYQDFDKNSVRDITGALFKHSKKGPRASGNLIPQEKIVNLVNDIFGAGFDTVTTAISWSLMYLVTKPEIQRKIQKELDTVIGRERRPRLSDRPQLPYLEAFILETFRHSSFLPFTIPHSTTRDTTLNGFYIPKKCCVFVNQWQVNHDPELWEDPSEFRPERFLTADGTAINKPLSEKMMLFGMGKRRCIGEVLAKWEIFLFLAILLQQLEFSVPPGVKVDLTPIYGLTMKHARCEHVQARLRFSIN

CC(=O)O[C@@H]1C(O)C[C@@]2(C)C(CC[C@@H](C)C23Cc2c(O)cc4c(c2O3)CNC4=O)C1(C)C (some centres not stated)
inactive: Potency [1] | Potency [2] | Potency [3] | Potency [4] | Potency [5]

CCC(C)/C=C(C)/C=C/C1=CC2=C(Cl)C(=O)C(C)(OC(C)=O)C(=O)C2=CN1C(CCC(=O)O)C(=O)O (configuration not stated)
active: Potency [4] 0.367 µM
inactive: Potency [1] | Potency [2] | Potency [3]

CC1(C)CC[C@]2(C(=O)OC3OC(CO)C(O)C(O)C3O)CC[C@]3(C)C(=CCC4[C@@]5(C)C[C@@H](O)[C@H](OC6OC(C(=O)O)C(O)C(O)C6O)C(C)(C)C5CC[C@]43C)[C@@H]2C1 (some centres not stated)
inactive: Potency [1] | Potency [2] | activity change, negative = inhibition [3] -3.02% [at 11.6 µM] | activity change, negative = thiol reactive [4] 309% [at 11.5 µM] | activity, negative = inhibition [5] 1.92% [at 11.6 µM]

O=C(OCC1=CC(Cl)C(O)C(OC(=O)c2ccccc2)C1O)c1ccccc1 (configuration not stated)
inactive: Potency [1] | Potency [2] | Potency [3] | Potency [4] | Potency [5]

C[C@@H]1O[C@@H](O[C@H]2[C@H](O)[C@@H](O)[C@H](OC[C@H]3O[C@@H](OC(=O)[C@]45CCC(C)(C)C[C@H]4C4=CCC6[C@@]7(C)C[C@@H](O)[C@H](O)[C@@](C)(CO)C7[C@H](O)C[C@@]6(C)[C@]4(C)CC5)[C@H](O)[C@@H](O)[C@@H]3O)O[C@@H]2CO)[C@H](O)[C@H](O)[C@H]1O (some centres not stated)
inactive: Potency [1] | Potency [2] | activity change, negative = inhibition [3] 0.345% [at 11.6 µM] | activity change, negative = thiol reactive [4] 224% [at 11.5 µM] | activity, negative = inhibition [5] 1.41% [at 11.6 µM]

CC1(C)CC[C@]2(C(=O)O[C@@H]3O[C@H](CO)[C@@H](O)[C@H](O)[C@H]3O)CC[C@]3(C)C(=CCC4[C@@]5(C)CC[C@H](O[C@@H]6O[C@H](C(=O)O)[C@@H](O)[C@H](O)[C@H]6OC6OC(CO)C(O)C(O)C6O)C(C)(C)C5CC[C@]43C)[C@@H]2C1 (some centres not stated)
inactive: Potency [1] | Potency [2] | activity change, negative = inhibition [3] 1.1% [at 11.6 µM] | activity change, negative = thiol reactive [4] 43.7% [at 11.5 µM] | activity, negative = inhibition [5] 0.31% [at 11.6 µM]

COc1ccc(CC(NC(C)=O)C(=O)O)cc1 (configuration not stated)
active: Potency [4] 4.74 µM
inactive: Potency [1] | Potency [2] | Potency [3] | Potency [5]

Fc1ccc(-c2c3cccc(C(F)(F)F)c3nn2Cc2ccc(F)cc2Cl)cc1
inactive: Potency [1] | Potency [2] | Potency [3] | Potency [4] | Potency [5]

CC(=O)OC1CC(C(C)(C)O)OC2CCC3(C)OC4=C(C(=O)C=C5C(C)C(OC(C)=O)C6(C)C(C)OC546)C(O)C3C12C (configuration not stated)
inactive: Potency [1] | Potency [2] | Potency [3] | Potency [4] | Potency [5]

Cc1nc2ccccc2c(-c2ccc3c4c(ccnc24)CCO3)c1[C@H](OC(C)(C)C)C(=O)O
inactive: Potency [1] | Potency [2] | Potency [3] | Potency [4] | Potency [5]

CC(O)C(O)/C=C/C=C/C(=O)O[C@@H]1C=C(C(=O)O)[C@](O)(CO)[C@@]2(C)CCCC(C)(C)[C@H]12 (some centres not stated)
inactive: Potency [1] | Potency [2] | Potency [3] | Potency [4] | Potency [5]

OC[C@H]1O[C@@H](OCCc2ccccc2)[C@H](O[C@@H]2OC[C@@H](O)[C@H](O)[C@H]2O)[C@@H](O)[C@@H]1O
inactive: Potency [1] | Potency [2] | Potency [3] | Potency [5]
active: Potency [4] 4.12 µM

CC(=O)O[C@@H]1C[C@@H](C)[C@](O)(CCC2=CC(=O)OC2)[C@@]2(C)CCCC(C)(C)C12 (some centres not stated)
active: Potency [12] 4.47 µM | Potency [14] 8.91 µM | Potency [15] 2.82 µM | Potency [17] 3.98 µM | Potency [20] 12.6 µM
inactive: outcome [6] | outcome [7] | outcome [8] | outcome [9] | outcome [10] | Potency [1] | Potency [2] | Potency [3] | Potency [4] | Potency [5] | Potency [11] | outcome [13] | outcome [16] | max response [18] -1.72% | outcome [19]

C[C@@H]1CC[C@]2(C(=O)O[C@@H]3O[C@H](CO[C@@H]4O[C@H](CO)[C@@H](O)[C@H](O)[C@H]4O)[C@@H](O)[C@H](O)[C@H]3O)CC[C@]3(C)C(=CCC4[C@@]5(C)CC[C@H](O)[C@](C)(C(=O)O)C5CC[C@]43C)[C@@H]2[C@]1(C)O (some centres not stated)
inactive: Potency [1] | Potency [2] | activity change, negative = inhibition [3] -0.663% [at 11.6 µM] | activity change, negative = thiol reactive [4] 22.8% [at 11.5 µM] | activity, negative = inhibition [5] 2.17% [at 11.6 µM]

CC1(C(=O)O)CCCC2(C)C3CCC4CC3(CCC12)CC4(O)CO (configuration not stated)
inactive: Potency [1] | Potency [2] | Potency [3] | Potency [4] | Potency [5]

H-DPPDPDRFYGMM-NH2
inactive: Potency [1] | Potency [2] | Potency [3] | Potency [4] | Potency [5]

O=C1OC(c2ccc(O)cc2)C(O)=C1Cc1ccccc1 (configuration not stated)
inactive: Potency [1] | Potency [2] | Potency [3]
